PglD inh – inhibitors of Campylobacter jejuni PglD acetyltransferase | purified PglD enzyme, DTNB colorimetric CoA detection | inhibition, % at 12.5 µM | actives 0.098% (n = 360,000); in the data active means inhibition above about 16%, passing the limit was not always enough
ERp5 inh – ERp5 (human) disulfide isomerase inhibition | actives 0.05% (n = 350,000) | inhibition, % at 9.99 µM | ERp5 insulin aggregation, absorbance 650 nm, 90 min | Q15084;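 active means mean replicate inhibition above about 25%, with every replicate also reaching it, limit read from the data, passing the limit was not always enough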
ARNT TACC3 PPI – disruptors of human ARNT/TACC3 interaction | Q9Y6A5 | AlphaScreen His-ARNT PAS-B/GST-TACC3 binding, luminescence; TACC3 fragment carries E629A point mutation | inhibition, % at 9.99 µM | actives 0.66% (n = 390,000) | AID 623870;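 active means mean inhibition of replicates at least 50% and at least half of replicates each reaching 50%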;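 further: 0% = complete ARNT plus TACC3 wells and 100% = ARNT alone without TACC3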
ALR inh – blocks human ALR sulfhydryl oxidase activity | P55789 | purified ALR, DTT oxidation, H2O2 HRP-luminol luminescence | inhibition, % (concentration not given with the values) | actives 3.8% (n = 290,000);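 active means mean replicate inhibition above about 79%, with every replicate also reaching it, limit read from the data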
Target sequence (P55789 whole entry, looked up): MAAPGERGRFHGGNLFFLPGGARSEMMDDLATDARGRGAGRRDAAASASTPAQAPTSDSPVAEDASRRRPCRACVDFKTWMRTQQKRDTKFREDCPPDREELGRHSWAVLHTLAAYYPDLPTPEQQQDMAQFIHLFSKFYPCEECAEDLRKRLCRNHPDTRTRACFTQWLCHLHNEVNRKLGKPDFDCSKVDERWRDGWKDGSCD
PDI inh – PDI (human) enzyme inhibition; inhibition, % at 10 µM; actives 0.052% (n = 350,000); AID 588391; PDI insulin aggregation turbidity, A650, 90 min; P07237;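 active means mean inhibition across replicates of 30% or more, whatever share of single replicates reach that level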
CendR NRP1 mod – modulators of CendR peptide binding to human neuropilin-1; O14786; FAM-RPARPAR peptide binding to NRP-1, fluorescence polarization; inhibition, % at 25 µM; actives 0.85% (n = 360,000); AID 602438;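 active means inhibition or corrected inhibition above about 18%, plus a signal ratio from 0.5 to 1.5, limit read from the data, passing the limit was not always enough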
Numbers without * were called inactive. The sample as a whole holds a higher share of hits than the screen did.

For Cc1ccc(CCNC(=O)CS(=O)Cc2nc(-c3cccc(C)c3)oc2C)cc1 (stereo unspecified) the results were PglD inh -3.9, ERp5 inh 7.5, ARNT TACC3 PPI -0.9, ALR inh 99.4* and CendR NRP1 mod -15.0.
For CCCC#Cc1ccc2c(c1)O[C@H](CN(C)C(=O)c1cnccn1)[C@@H](C)CN([C@@H](C)CO)S2(=O)=O the results were PglD inh -2.2, ERp5 inh -2.8 and ARNT TACC3 PPI -2.9.
`CCOc1ccc(CNC(=S)N/N=C\c2ccc([N+](=O)[O-])cc2)cc1` gave ARNT TACC3 PPI -1.1, ALR inh 98.6*, PDI inh -0.8 and CendR NRP1 mod 0.9.
Screening O=C(CSc1nc(O)cc(=O)n1-c1ccccc1)NC1CCCCC1 returned ARNT TACC3 PPI 3.0, ALR inh 9.2, PDI inh 3.5 and CendR NRP1 mod -26.9.
Screening C/C=C/c1ccc([C@H]2[C@@H](CO)N(C(=O)Cc3cccnc3)[C@H]2CNC(C)=O)cc1 returned PglD inh -1.2, ERp5 inh -4.8 and ARNT TACC3 PPI -3.3.
CCN(CC)c1ccc(NC(=O)c2ccccc2F)cc1 was read as PglD inh -3.5, ARNT TACC3 PPI 8.8, ALR inh 99.2*, PDI inh 3.6 and CendR NRP1 mod 13.3.
Screening O=C(c1ccncc1)N1C[C@@H]2[C@H](c3ccccc31)[C@@H](CO)N2C(=O)Nc1ccccc1Cl returned PglD inh 2.2, ERp5 inh -4.6 and ARNT TACC3 PPI -4.0.
For CCCNC(=O)N1CC2(CCN(CC3CCCCC3)CC2)c2c([nH]c3cc(OC)ccc23)[C@@H]1CO the results were ERp5 inh 5.6.
O=c1cc(-c2ccccc2)[nH]c2ccc(F)cc12 was read as PglD inh 3.9, ERp5 inh -0.6, ARNT TACC3 PPI -9.9, ALR inh -12.8, PDI inh -2.4 and CendR NRP1 mod 22.7*.
`C[C@@H](NC(=O)[C@H]1[C@H](CO)[C@H]2Cn3c(cccc3=O)[C@@H]1N2Cc1ccccc1)c1ccccc1` gave PglD inh -1.9, ERp5 inh -4.8 and ARNT TACC3 PPI 12.4.
Screening Cn1ccnc1SCC(=O)Nc1ccc2nc(SCC(=O)NC3CC3)sc2c1 returned ALR inh 98.5*.
Screening CNC(=S)N1CCN(c2ccc(OC)cc2)CC1 returned PglD inh 1.0, ARNT TACC3 PPI -2.5, ALR inh 96.0*, PDI inh 3.0 and CendR NRP1 mod 8.2.
C[C@@H]1CN([C@@H](C)CO)C(=O)c2cc(-c3ccccc3)cnc2O[C@@H]1CN(C)C(=O)Nc1ccccc1F was read as PglD inh 0.2, ERp5 inh 6.4 and ARNT TACC3 PPI -2.8.
Screening Cc1ccc(S(=O)(=O)Nc2ccc3c(c2)C(=O)N([C@H](C)CO)C[C@H](C)[C@H](CN(C)Cc2ccc(C(F)(F)F)cc2)OCCCC[C@H](C)O3)cc1 returned PglD inh 0.8, ERp5 inh -1.2 and ARNT TACC3 PPI 14.0.
Screening Cc1ccc(S(=O)(=O)c2ncccc2N)cc1 returned PglD inh -3.5, ERp5 inh 1.7, ARNT TACC3 PPI -2.6, PDI inh 0.3 and CendR NRP1 mod 55.5*.
Screening COc1ccc(OC)c(Nc2cc3ccccc3c(=O)[nH]2)c1 returned PglD inh 1.8, ERp5 inh 5.2, ARNT TACC3 PPI 38.2*, ALR inh 31.1, PDI inh -9.7 and CendR NRP1 mod -16.8.
For CCC(=O)Nc1ccc2c(c1)OC[C@@H](C)N(Cc1ccccn1)C[C@@H](C)[C@H](OC)CN(C)C2=O the results were PglD inh 17.6*.
Screening CCc1nnc(NC(=O)C(NC(=O)c2ccccc2Cl)C(C)C)s1 (stereo unspecified) returned ERp5 inh 2.0, ARNT TACC3 PPI -1.8, ALR inh 1.0, PDI inh -2.9 and CendR NRP1 mod 2.4.

From PubChem
